Screening results (PubChem BioAssay)
Shown are actives, neighbours in structure and some others; about 3.4% of the full set was active somewhere.
TEAD-YAP block – TEAD-YAP interaction inhibition | inhibition, % at 9.12 µM | 1.4% of 640,000 active | HEK-TIYL cells, TEAD-Gal4/YAP UAS-luciferase luminescence | AID 1259422; in the data active = inhibition above about 32%
MITF primary – human MITF inhibition, primary screen; inhibition, % at 2.6 µM; 0.91% of 650,000 active; AID 1259374; AlphaScreen MITF homodimerization, bead proximity signal; in the data active = inhibition above about 50%
FBW7 activator – human FBW7 E3 ligase activation, primary screen | normalized activity (activation), % at 26.1 µM | 0.13% of 650,000 active | AlphaScreen FBW7–phospho-cyclin E peptide binding, activator screen | Q969H0; in the data active = normalized activity above about 1.9%;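 also: purified mutant Fbw7 with reduced substrate affinity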
GPR151 ag – activates the human receptor GPR151 | PathHunter beta-arrestin GPR151 cells, luminescence | activation, % at 11.2 µM | 1% of 650,000 active; in the data active = activation above about 4.9%
Target sequence (Q8TDV0 whole entry, looked up): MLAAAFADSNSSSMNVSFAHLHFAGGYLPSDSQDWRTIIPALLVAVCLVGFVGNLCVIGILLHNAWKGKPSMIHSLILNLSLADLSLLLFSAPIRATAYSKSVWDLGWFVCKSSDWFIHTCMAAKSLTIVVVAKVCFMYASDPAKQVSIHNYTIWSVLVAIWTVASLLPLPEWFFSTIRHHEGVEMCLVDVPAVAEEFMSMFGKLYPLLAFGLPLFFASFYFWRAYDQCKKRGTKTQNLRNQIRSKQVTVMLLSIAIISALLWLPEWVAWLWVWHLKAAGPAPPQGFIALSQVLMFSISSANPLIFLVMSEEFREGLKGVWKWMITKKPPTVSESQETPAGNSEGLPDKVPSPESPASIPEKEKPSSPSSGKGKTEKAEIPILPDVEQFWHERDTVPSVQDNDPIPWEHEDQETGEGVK
MITF inh conf – human MITF inhibition, confirmation. shares compounds with MITF primary. AlphaScreen MITF homodimerization, biotin/His-MITF beads. inhibition, % at 2.6 µM. 16% of 4,700 active;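 active = inhibition above a cutoff derived from the DMSO control wells, cut at about 28% in these data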;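 also: inhibitors lower the bead chemiluminescence by keeping MITF from dimerizing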
AlphaScreen DR – optically interferes with AlphaScreen signal in dose response | shares compounds with MITF primary | AlphaScreen optical interference counterscreen, cell-free | IC50, µM | 6% of 480 active; call rule not given here
AS interf ctr – optically interferes with AlphaScreen signal. shares compounds with MITF primary. LysRS AlphaScreen counterscreen, signal interference, triplicate. inhibition, % at 2.6 µM. 7.6% of 4,700 active. AID 1259376;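 active = inhibition above a cutoff derived from the DMSO control wells, cut at about 30% in these data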
Of the large screens only hits and unclear results are named; the others gave an inactive call (follow-up assays come after a bar, where shown).

COc1ccc(Nc2cc(C)nc3ccc(OC)cc23)cc1	none
CC1Cc2ccccc2N1C(=O)CNCC(c1ccccc1)N(C)C (configuration not stated)	MITF primary 67 | MITF inh conf inactive | AS interf ctr inactive
COc1ccc(CC(=O)NCC2(c3ccc(OC)cc3)CCCC2)cc1	none
c1ccc(-c2ccc(-c3ccccn3)nn2)nc1	TEAD-YAP block 44, MITF primary 86 | MITF inh conf 99 | AS interf ctr 101
Cc1cc(O)c(C(C)C)cc1NC(=O)c1ccc([N+](=O)[O-])cc1	none
Cc1ccc2c(c1)cc1c(=O)n(CC(=O)NCCCN3CCCCC3)nc(C)n12	MITF primary 63.2 | MITF inh conf inactive | AS interf ctr inactive
O=C(O)c1cccc(-n2cccc2/C=C\[N+](=O)[O-])c1	MITF primary 63.2 | MITF inh conf 58.7 | AlphaScreen DR inactive | AS interf ctr inactive
CCCNc1nc(NCC)nc2c1ncn2C1CCCCC1	MITF primary 69.5 | MITF inh conf inactive | AS interf ctr inactive
O=C(Nc1cccc(Cl)c1)c1cc2cc(Br)ccc2oc1=O	none
COc1cc(-c2cnc3ccc(NCC4CC4)nn23)ccc1O	none
CC(=O)c1ccccc1OCCCN1CCOCC1	none
CCCNC(=O)c1cnc(NC2CCN(Cc3ccccc3)CC2)s1	MITF primary 74 | MITF inh conf inactive | AS interf ctr inactive
Cc1ccc(-c2nnc3s/c(=C\c4ccco4)c(=O)n23)cc1	MITF primary 64 | MITF inh conf 75 | AlphaScreen DR inactive | AS interf ctr inactive
CC(=O)Nc1cccc(NC(=O)COc2ccccc2NC(C)=O)c1	none
Cc1cccc(-n2c(C)cc(C=C3C(=O)NC(=S)NC3=O)c2C)c1	none
CN(C)CCCNCC(=O)c1c(-c2ccccc2)n(C)c2ccccc12	MITF primary 50.8 | MITF inh conf inactive | AS interf ctr inactive
COc1ccc(O)c(/C=C(\C#N)C(=O)NC2CCCCC2C)c1 (configuration not stated)	none
CCc1cc(=O)oc2cc(OC)c(Cl)cc12	MITF primary 88 | MITF inh conf inactive | AS interf ctr inactive
COc1cccc(OC)c1C(=O)N1CCN(Cc2ccco2)CC1	MITF primary 61 | MITF inh conf inactive | AS interf ctr inactive
COC(=O)C1=C(C)NC(=S)NC1c1ccc(C(=O)O)cc1 (configuration not stated)	none
COc1ccc(CN2CCC(C(=O)N3CCc4ccccc4C3)CC2)c(OC)c1	MITF primary 53 | MITF inh conf inactive | AS interf ctr inactive
NC(=O)CSc1nnc(-c2cccnc2)n1-c1cccc(C(F)(F)F)c1	none
CC(NC(=O)CCSCCC(=O)NC(C)c1ccccc1)c1ccccc1 (configuration not stated)	none
CCN(CC)C(=O)Cn1ncc2c3oc(C)cc3n(C(C)C)c2c1=O	none
CCOC(=O)/C(C#N)=C/Nc1ccccc1NS(=O)(=O)c1cccc(C(C)=O)c1	none
c1ccc(-c2nc(NCCCn3ccnc3)cc(-c3cccnc3)n2)cc1	MITF primary 54 | MITF inh conf 34 | AS interf ctr 44
COc1cc(CN2CCN(Cc3cccc(Cl)c3)CC2)cc(OC)c1OC	MITF primary 69 | MITF inh conf inactive | AS interf ctr inactive
COc1cc(OC)cc(-c2ncc3ccccn23)c1	MITF primary 66.7 | MITF inh conf inactive | AS interf ctr inactive
C#CCN(C)C(=O)c1cnc2sc(C)cn2c1=O	MITF primary 56.7 | MITF inh conf inactive | AS interf ctr inactive
COc1ccc(OC)c(CN2CCN(C(=O)c3cccnc3)CC2)c1	MITF primary 59 | MITF inh conf inactive | AS interf ctr inactive
COc1ccccc1C(=O)Nc1ccccc1-c1nnn(CC(N)=O)n1	MITF primary 93 | MITF inh conf inactive | AS interf ctr inactive
COc1ccc(CN2CCN(C(=O)c3ccco3)CC2)cc1Br	MITF primary 53 | MITF inh conf inactive | AS interf ctr inactive
CCC(CC)C(=O)Nc1cc(-c2cccs2)nn1-c1nc(C)c(C)c(=O)[nH]1	none
CCCCOc1ccc(CSCCN=C(N)N)cc1	none
COc1ccc(OC)c(CN2CCN(C3CCC(C)CC3)CC2)c1 (configuration not stated)	MITF primary 57.1 | MITF inh conf inactive | AS interf ctr inactive
Cc1[nH]c(=O)[nH]c1C(=O)CCCCC(=O)O	MITF primary 121 | MITF inh conf 113 | AS interf ctr 95
CCC(C)c1ccccc1OCCOCCN(C)C (configuration not stated)	MITF primary 86.2 | MITF inh conf inactive | AS interf ctr inactive
CN(C)CC(=O)Nc1c2c(nc3c1CCC3)CCCC2	MITF primary 59.1 | MITF inh conf inactive | AS interf ctr inactive
COc1ccc(CN2CCN(CCCc3ccccc3)CC2)c(OC)c1	MITF primary 74 | MITF inh conf inactive | AS interf ctr inactive
COc1ccc(CCNc2nc(Nc3cccc(N(C)C)c3)ncc2C)cc1	none
CCOc1cc(CN2CCN(C(=O)c3cccc(F)c3)CC2)ccc1OC	none
Cc1cc(C)c2nc(NC(=O)c3ccc(C)c([N+](=O)[O-])c3)sc2c1	none
CC(C)c1cc(=O)[nH]c(-n2nc(-c3ccco3)cc2NC(=O)C(c2ccccc2)c2ccccc2)n1	none
CCOC(=O)c1ccc(NC(=O)c2sc(NC(=O)c3ccc(OC)cc3)c(C(=O)OCC)c2C)cc1	none
O=C(Nc1ccc2oc(-c3cccc(Br)c3)nc2c1)c1cccc(Cl)c1	none
O=[N+]([O-])c1ccc(CN2CCN(CC3CC4C=CC3C4)CC2)cc1 (configuration not stated)	MITF primary 63 | MITF inh conf inactive | AS interf ctr inactive
NC(=O)c1nc(-c2cccc(Br)c2)nc2c1[nH]c(=O)n2C1CCCCC1	none
O=C(CSc1ccc(-c2ccccn2)nn1)N1CCN(c2ccccc2)CC1	none
COc1ccccc1CNCc1cc(Br)ccc1OC	MITF primary 70 | MITF inh conf inactive | AS interf ctr inactive
Oc1ccc(CCNc2nc(Nc3ccc(C(F)(F)F)cc3)nc3c2ncn3-c2ccsc2)cc1	none
Cc1c(C(=O)OCC(C)C)[nH]c2c1C(=O)CCC2	none
Cc1nnc(SCC(=O)N2c3cc(C)c(C)cc3-c3c(ssc3=S)C2(C)C)s1	none
CC(C(=O)N1CCCCC1)N(C)CC(=O)Nc1ccc(F)c(F)c1F (configuration not stated)	MITF primary 69 | MITF inh conf inactive | AS interf ctr inactive
Cc1ccc(/C=C2\C(=O)NC(=S)N(c3cccc(Cl)c3)C2=O)o1	none
CCOc1ccc(CN2CCN(C(=O)c3cccc(F)c3)CC2)cc1	MITF primary 54.6 | MITF inh conf inactive | AS interf ctr inactive
COCCNC(=O)c1cn(C2CCCCC2)c(=O)c2c1c1ccccc1n2C	none
Fc1cccc(CN2CCN(Cc3cccnc3)CC2)c1	MITF primary 85 | MITF inh conf inactive | AS interf ctr inactive
C[C@@H](O)[C@@H]1NC(=O)[C@H]2CN(C(=O)NC3CCCCC3)CCN2C1=O	MITF primary 80.3 | MITF inh conf 73.0 | AlphaScreen DR inactive | AS interf ctr inactive
